This passage reports growth results from PubChem BioAssay (NCI).

About 83,000 compounds went through this panel and 20% of them were active in at least one assay; those are over-represented in the sample as a whole.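 Activity criterion: percent growth below 10, measured after cells in 96-well plates were exposed to a single compound concentration for 48 hours.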 Active and inactive are the calls of the source.

The test system of the first experiment is SR leukemia. Briefly: NCI-60 one-dose screen, 48 h (100 = growth as untreated, 0 = no growth, -100 = all killed). The settings on record: 10 µM unless noted.
Consider `COC(=O)CC1=C(c2ccc([N+](=O)[O-])cc2)CCC1=O`, for which the growth was 104% (inactive).
On to `CCOC(=O)C1C(=O)NC(C(=O)OCC)(C(=O)OCC)C1CC` (stereo not given), for which the growth is 107% (inactive).
On to `COc1cccc(/C=N\NC(=O)c2ccncc2)c1O`, for which the growth is 21% (inactive).
Take `O=C(O)c1ccc(CNS(=O)(=O)c2ccc3ccccc3c2)cc1`: the growth was 33.4% (inactive).
Consider `c1cc[n+](Cc2ccnc3ccccc23)cc1`, for which the growth was 24.1% (inactive).
For `O=C(COc1cccc(/C=C2\Oc3ccc4ccccc4c3C2=O)c1)c1ccc([N+](=O)[O-])cc1`, the growth is 3.73% (active).
On to `COC(=O)Nc1ccc2ccc3c(NC(=O)OC)ccc4ccc1c2c43` (tested in a mixture with another compound), for which the growth was 24.1% (inactive).
Consider `O=C(Nc1cccc(Cl)c1)Nc1cccc(Cl)c1`, for which the growth is 66.4% (inactive).
Turning to `COc1cc(/C=C/c2cc(/C=C/c3ccc(O)c(OC)c3)n(C(=O)c3ccc(Cl)cc3)n2)ccc1O`, the growth was 3.07% (active).
Take `O=C(Oc1cccc2ccccc12)c1ccccc1C(=O)c1ccccc1`: the growth is 3.67% (active).
Consider `CCCCCN1C(=O)CCC1=O`, for which the growth is 107% (inactive).
The same measure, in the same setting: under `CCC(C)C1NC(=O)C(CCNCS(=O)(=O)O)NC(=O)C(NC(=O)C(CCNCS(=O)(=O)O)NC(=O)C(NC(=O)C(CCNCS(=O)(=O)O)NC(=O)CCCCC(C)C)C(C)O)CCNC(=O)C(C(C)O)NC(=O)C(CCNCS(=O)(=O)O)NC(=O)C(CCNCS(=O)(=O)O)NC(=O)C(C(C)CC)NC1=O` (stereo not given) stands 16.4% (inactive); under `O=C1OC(Oc2ccccc2)(c2ccccc2)c2ccccc21` (stereo not given), 79.1% (inactive); under `N/C(=N\c1nc2ccccc2s1)NC(=O)Nc1ccccc1Cl`, 9.92% (active).
With `NC(=O)NC1(C(=O)O)CCCC1`, the growth is 91.8% (inactive).
Consider `c1ccc(-c2oc(-c3ccccc3)c3ccccc23)cc1`, for which the growth is 56.8% (inactive).
On the same count and under the same terms, the same measure for `O=C1NC(=O)/C(=C/c2ccc(Cl)cc2Cl)N1`: 93% (inactive); for `CC[C@@H](C)/C=C(C)/C=C/C(O)=C1\C(=O)N[C@@H](Cc2ccc(OC(=O)[C@@](OC)(c3ccccc3)C(F)(F)F)cc2)C1=O`: 62.6% (inactive).
On to `CC(=O)Nc1ccc(C(=O)COc2ccc(/C=C3\CCc4ccccc4C3=O)cc2)cc1`, for which the growth was 84.4% (inactive).
Turning to `CN(C)CCC(=O)Nc1ccc(-n2cc(-c3cccc(NC(=S)Nc4cccc(-c5cn(-c6ccc(NC(=O)CCN(C)C)cc6)nn5)c4)c3)nn2)cc1`, the growth is 25.9% (inactive).
As for `CC[C@@H](C)/C=C(C)/C=C/C(=O)c1c(O)c(-c2ccc(O)cc2)cn(OC2CC(=O)CCC(C)OC(=O)CC2O)c1=O` (stereo not given in full), the growth is 7.95% (active).
The same measure, in the same setting: the same measure for `O=c1c2c(=NCCCN3CCCC3)cc3c(=O)n(CCCN4CCCC4)c(=O)c4c(NCCCN5CCCC5)cc(c(O)n1CCCN1CCCC1)c2c4-3`: 3.03% (active); for `Cc1ccc2c(c1)C(=O)/C(=C\Nc1ccc(C(N)=O)cc1)C(O)O2` (stereo not given): 97.1% (inactive).
Turning to `Cc1nn(-c2ccccc2)cc1/C=C1\SC(N2CCCCC2)=NC1=O`, the growth is 8.09% (active).
On to `NC(=O)c1cc(Br)cc(Br)c1NS(=O)(=O)c1ccccc1`, for which the growth is 101% (inactive).
With `COc1ccc2ncccc2c1Cc1c(OC)ccc2ncccc12`, the growth is 25.7% (inactive).
As to `CN1CCN(CCCCCN=c2cc3c(=O)n(CCCCCN4CCN(C)CC4)c(=O)c4c(NCCCCCN5CCN(C)CC5)cc5c(O)n(CCCCCN6CCN(C)CC6)c(=O)c2c5c4-3)CC1`, the growth was 1.43% (active).
`COc1ccccc1-n1c(-c2ccc(O)cc2C)cn2c3c(=O)[nH]c(=O)n(C)c3nc12`: the growth was 90.8% (inactive).
For `C=C(CN1CCc2c([nH]c3ccccc23)C1)c1ccc(C(=O)Nc2ccon2)cc1`, the growth is 80.9% (inactive).
On to `O=C(Oc1ccccc1)C(Br)C(Br)c1ccccc1` (stereo not given), for which the growth was -23.6% (active).
Take `COc1cccc(C=Nc2cc(C(C)C)c(O)cc2C)c1O`: the growth was 113% (inactive).
The same measure, in the same setting: under `O=C(c1ccccc1)C(CN1CCCCC1)c1ccccc1` (stereo not given) stands -3.65% (active); under `Nc1ccc(N=Nc2ccccc2)cc1[N+](=O)[O-]`, 93.2% (inactive); under `COc1ccc(C2=NN(C(N)=S)C(c3ccc4c(c3)OCO4)C2)cc1` (stereo not given), 4.75% (active).
`CC(=O)c1ccc(NS(=O)(=O)c2ccc([N+](=O)[O-])cc2)cc1`: the growth was 83.8% (inactive).
Consider `Nc1nc2c(nnn2Cc2ccc(Cl)c(Cl)c2)c(=O)[nH]1`, for which the growth was 92% (inactive).
`CC1CN(CC(O)c2ccc(Br)cc2)CCO1` (stereo not given): the growth is 92.3% (inactive).
Consider `O=C1NC(=O)/C(=C\c2ccco2)S1`, for which the growth was 113% (inactive).
Turning to `CCCCCCCSc1ncnc2[nH]ncc12`, the growth was 79.3% (inactive).
As for `CN(C)CCCN=c1cc2c(=O)n(CCCN(C)C)c(=O)c3c(NCCCN(C)C)cc4c(O)n(CCCN(C)C)c(=O)c1c4c3-2`, the growth is 6.3% (active).

Another experiment concerns OVCAR-8 ovarian. The description is as above. As to conditions: 10 µM unless noted.
With `COC(=O)CC1=C(c2ccc([N+](=O)[O-])cc2)CCC1=O`, the growth was 104% (inactive).
Take `CCOC(=O)C1C(=O)NC(C(=O)OCC)(C(=O)OCC)C1CC` (stereo not given): the growth was 108% (inactive).
Turning to `COc1cccc(/C=N\NC(=O)c2ccncc2)c1O`, the growth was 58.7% (inactive).
Same read-out and setting: the same measure for `O=C(O)c1ccc(CNS(=O)(=O)c2ccc3ccccc3c2)cc1`: 67.7% (inactive); for `c1cc[n+](Cc2ccnc3ccccc23)cc1`: 99.6% (inactive).
As to `O=C(COc1cccc(/C=C2\Oc3ccc4ccccc4c3C2=O)c1)c1ccc([N+](=O)[O-])cc1`, the growth is 97.6% (inactive).
Regarding `COC(=O)Nc1ccc2ccc3c(NC(=O)OC)ccc4ccc1c2c43` (tested in a mixture with another compound), the growth is 66.5% (inactive).
On the same count and under the same terms, under `O=C(Nc1cccc(Cl)c1)Nc1cccc(Cl)c1` stands 77% (inactive); under `COc1cc(/C=C/c2cc(/C=C/c3ccc(O)c(OC)c3)n(C(=O)c3ccc(Cl)cc3)n2)ccc1O`, 29.1% (inactive); under `O=C(Oc1cccc2ccccc12)c1ccccc1C(=O)c1ccccc1`, 91.7% (inactive).
In the case of `CCCCCN1C(=O)CCC1=O`, the growth is 94.4% (inactive).
For `CCC(C)C1NC(=O)C(CCNCS(=O)(=O)O)NC(=O)C(NC(=O)C(CCNCS(=O)(=O)O)NC(=O)C(NC(=O)C(CCNCS(=O)(=O)O)NC(=O)CCCCC(C)C)C(C)O)CCNC(=O)C(C(C)O)NC(=O)C(CCNCS(=O)(=O)O)NC(=O)C(CCNCS(=O)(=O)O)NC(=O)C(C(C)CC)NC1=O` (stereo not given), the growth is 78.7% (inactive).
Turning to `O=C1OC(Oc2ccccc2)(c2ccccc2)c2ccccc21` (stereo not given), the growth is 102% (inactive).
Consider `N/C(=N\c1nc2ccccc2s1)NC(=O)Nc1ccccc1Cl`, for which the growth was 15.5% (inactive).
Consider `NC(=O)NC1(C(=O)O)CCCC1`, for which the growth is 106% (inactive).
On the same count and under the same terms, under `c1ccc(-c2oc(-c3ccccc3)c3ccccc23)cc1` stands 102% (inactive).
As for `O=C1NC(=O)/C(=C/c2ccc(Cl)cc2Cl)N1`, the growth was 101% (inactive).
For the compound `CC[C@@H](C)/C=C(C)/C=C/C(O)=C1\C(=O)N[C@@H](Cc2ccc(OC(=O)[C@@](OC)(c3ccccc3)C(F)(F)F)cc2)C1=O`, the growth was 103% (inactive).
For the compound `CC(=O)Nc1ccc(C(=O)COc2ccc(/C=C3\CCc4ccccc4C3=O)cc2)cc1`, the growth is 98.8% (inactive).
Consider `CN(C)CCC(=O)Nc1ccc(-n2cc(-c3cccc(NC(=S)Nc4cccc(-c5cn(-c6ccc(NC(=O)CCN(C)C)cc6)nn5)c4)c3)nn2)cc1`, for which the growth is 97.3% (inactive).
Turning to `CC[C@@H](C)/C=C(C)/C=C/C(=O)c1c(O)c(-c2ccc(O)cc2)cn(OC2CC(=O)CCC(C)OC(=O)CC2O)c1=O` (stereo not given in full), the growth was 17.5% (inactive).
In the case of `O=c1c2c(=NCCCN3CCCC3)cc3c(=O)n(CCCN4CCCC4)c(=O)c4c(NCCCN5CCCC5)cc(c(O)n1CCCN1CCCC1)c2c4-3`, the growth was 5.37% (active).
On to `Cc1ccc2c(c1)C(=O)/C(=C\Nc1ccc(C(N)=O)cc1)C(O)O2` (stereo not given), for which the growth is 97.1% (inactive).
Consider `Cc1nn(-c2ccccc2)cc1/C=C1\SC(N2CCCCC2)=NC1=O`, for which the growth was 81.4% (inactive).
For the compound `NC(=O)c1cc(Br)cc(Br)c1NS(=O)(=O)c1ccccc1`, the growth is 114% (inactive).
As for `COc1ccc2ncccc2c1Cc1c(OC)ccc2ncccc12`, the growth is 87.3% (inactive).
Consider `CN1CCN(CCCCCN=c2cc3c(=O)n(CCCCCN4CCN(C)CC4)c(=O)c4c(NCCCCCN5CCN(C)CC5)cc5c(O)n(CCCCCN6CCN(C)CC6)c(=O)c2c5c4-3)CC1`, for which the growth is 12.6% (inactive).
On to `COc1ccccc1-n1c(-c2ccc(O)cc2C)cn2c3c(=O)[nH]c(=O)n(C)c3nc12`, for which the growth is 86.3% (inactive).
`C=C(CN1CCc2c([nH]c3ccccc23)C1)c1ccc(C(=O)Nc2ccon2)cc1`: the growth was 78.2% (inactive).
On the same count and under the same terms, under `O=C(Oc1ccccc1)C(Br)C(Br)c1ccccc1` (stereo not given) stands 103% (inactive); under `COc1cccc(C=Nc2cc(C(C)C)c(O)cc2C)c1O`, 98.8% (inactive); under `O=C(c1ccccc1)C(CN1CCCCC1)c1ccccc1` (stereo not given), 15.6% (inactive).
For `Nc1ccc(N=Nc2ccccc2)cc1[N+](=O)[O-]`, the growth was 94.7% (inactive).
As to `COc1ccc(C2=NN(C(N)=S)C(c3ccc4c(c3)OCO4)C2)cc1` (stereo not given), the growth is 20.9% (inactive).
As to `CC(=O)c1ccc(NS(=O)(=O)c2ccc([N+](=O)[O-])cc2)cc1`, the growth was 106% (inactive).
For the compound `Nc1nc2c(nnn2Cc2ccc(Cl)c(Cl)c2)c(=O)[nH]1`, the growth was 98.5% (inactive).
Regarding `CC1CN(CC(O)c2ccc(Br)cc2)CCO1` (stereo not given), the growth is 96.2% (inactive).
In the case of `O=C1NC(=O)/C(=C\c2ccco2)S1`, the growth is 105% (inactive).
Turning to `CCCCCCCSc1ncnc2[nH]ncc12`, the growth is 86.9% (inactive).
Consider `CN(C)CCCN=c1cc2c(=O)n(CCCN(C)C)c(=O)c3c(NCCCN(C)C)cc4c(O)n(CCCN(C)C)c(=O)c1c4c3-2`, for which the growth was 5.35% (active).
